Results published in PubChem BioAssay AID1159580 (chemical genetic matrix, 2015).
Several values for one entry are separate records, joined by “and”; a condition that tells them apart may be missing. Equal entries are not always repeated. About 2,000 (36%) of roughly 5,500 compounds were called active. Not shown: some 18% with an inconclusive outcome. No stated cut-off is given here; in the data, active means normalized growth mostly below about 0.91 (no sharp cut-off); inconclusive means no clear call, values can overlap the other calls; inactive means mostly above about 0.92. The list shows a part of the results.

Assay: chemical genetic growth profiling, strain panel (AID 1159580);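 further: tested at 20 µM; growth read once vehicle control cultures reached saturation at 30 °C; 1 = growth at the plate median or of vehicle wells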
Settings: S. cerevisiae deletion strains, growth OD

Measured: normalized growth

CCC(=O)O[C@H]1CCC2C3CCc4cc(O)ccc4C3CC[C@@]21C (stereo partly drawn)
active: locus YAL013W, strain DEP1, stronger effect = lower value 0.7 | locus YDL074C, strain BRE1, stronger effect = lower value 0.447 | locus YDR159W, strain sac3, stronger effect = lower value 0.596 | locus YDR195W, strain ref2 0.209 | locus YDR392W, strain spt3, stronger effect = lower value 0.531 | locus YER155C, strain BEM2, stronger effect = lower value 0.295 | locus YGR229C, strain SMI1, stronger effect = lower value 0.584 | locus YHR079C, strain IRE1, stronger effect = lower value 0.538 | locus YJL095W, strain BCK1, stronger effect = lower value 0.756 and 0.227 | locus YJL129C, strain trk1, stronger effect = lower value 0.814 | locus YJL164C, strain tpk1, stronger effect = lower value 0.904
inactive: locus YAL021C, strain ccr4, stronger effect = lower value 0.97 | locus YAL026C, strain drs2, stronger effect = lower value 1 | locus YAL030W, strain snc1, stronger effect = lower value 0.988 | locus YBL061C, strain skt5, stronger effect = lower value 0.98 | locus YBR009C, strain hhf1, stronger effect = lower value 0.957 | locus YBR021W, strain FUR4, stronger effect = lower value 0.908 | locus YBR023C, strain chs3, stronger effect = lower value 0.981 | locus YBR171W, strain sec66, stronger effect = lower value 0.997 | locus YBR229C, strain ROT2, stronger effect = lower value 0.999 | locus YBR231C, strain swc5, stronger effect = lower value 0.974 | locus YBR279W, strain paf1, stronger effect = lower value 1 | locus YCL011C, strain gbp2, stronger effect = lower value 0.962 | locus YCL016C, strain dcc1, stronger effect = lower value 0.992 | locus YCL029C, strain bik1, stronger effect = lower value 0.994 | locus YCL061C, strain MRC1, stronger effect = lower value 0.991 | locus YCL069W, strain vba3, stronger effect = lower value 0.997 | locus YCR088W, strain abp1, stronger effect = lower value 0.991 | locus YDL005C, strain med2, stronger effect = lower value 0.966 | locus YDL035C, strain GPR1, stronger effect = lower value 0.975 | locus YDL040C, strain nat1, stronger effect = lower value 1 | locus YDL101C, strain DUN1, stronger effect = lower value 0.951 | locus YDL134C, strain PPH21, stronger effect = lower value 0.956 | locus YDL185W, strain tfp1, stronger effect = lower value 1.01 | locus YDL192W, strain arf1, stronger effect = lower value 1.01 | locus YDR001C, strain nth1, stronger effect = lower value 0.994 | locus YDR069C, strain doa4, stronger effect = lower value 0.97 | locus YDR101C, strain arx1, stronger effect = lower value 0.986 | locus YDR137W, strain rgp1, stronger effect = lower value 0.854 | locus YDR150W, strain NUM1, stronger effect = lower value 1 | locus YDR162C, strain NBP2, stronger effect = lower value 0.993 | locus YDR297W, strain sur2, stronger effect = lower value 0.989 | locus YDR318W, strain mcm21, stronger effect = lower value 1 | locus YDR334W, strain swr1, stronger effect = lower value 0.962 | locus YDR335W, strain msn5, stronger effect = lower value 0.99 | locus YDR388W, stronger effect = lower value 0.987 | locus YDR502C, strain sam2, stronger effect = lower value 0.997 | locus YEL003W, strain gim4, stronger effect = lower value 0.984 | locus YEL037C, strain rad23, stronger effect = lower value 0.995 | locus YEL061C, strain CIN8 (second series), stronger effect = lower value 0.969 | locus YEL061C, strain CIN8, stronger effect = lower value 0.999 | locus YER015W, strain faa2, stronger effect = lower value 0.988 | locus YER016W, strain bim1, stronger effect = lower value 0.996 | locus YER110C, stronger effect = lower value 1.02 | locus YER111C, strain swi4, stronger effect = lower value 0.974 | locus YER155C, strain BEM2 (second series), stronger effect = lower value 0.988 | locus YER167W, strain BCK2, stronger effect = lower value 0.933 | locus YFR010W, strain ubp6, stronger effect = lower value 0.956 | locus YGL078C, strain dbp3, stronger effect = lower value 1.01 | locus YGL086W, strain mad1, stronger effect = lower value 0.985 | locus YGL167C, strain pmr1, stronger effect = lower value 0.98 | locus YGL173C, strain kem1, stronger effect = lower value 0.986 | locus YGL227W, strain vid30, stronger effect = lower value 0.976 | locus YGL240W, strain doc1, stronger effect = lower value 0.972 | locus YGL248W, strain PDE1, stronger effect = lower value 0.961 | locus YGL253W, strain hxk2, stronger effect = lower value 1 | locus YGR135W, strain pre9, stronger effect = lower value 1.01 | locus YGR252W, strain gcn5, stronger effect = lower value 0.973 | locus YHR013C, strain ard1, stronger effect = lower value 0.885 | locus YHR027C, strain rpn1, stronger effect = lower value 0.992 | locus YHR079C, strain IRE1 (second series), stronger effect = lower value 1.01 | locus YHR094C, strain hxt1, stronger effect = lower value 0.997 | locus YHR129C, strain ARP1, stronger effect = lower value 0.932 | locus YHR142W, strain chs7, stronger effect = lower value 0.931 | locus YHR200W, strain rpn10, stronger effect = lower value 1.01 | locus YIL066C, strain RNR3, stronger effect = lower value 0.927 | locus YIL073C, strain SPO22, stronger effect = lower value 0.781 | locus YIL125W, strain kgd1, stronger effect = lower value 1 | locus YIR030C, strain dcg1, stronger effect = lower value 1 | locus YJL092W, strain hpr5, stronger effect = lower value 0.984 | locus YJL095W, strain BCK1 (second series), stronger effect = lower value 0.996 | locus YJL115W, strain asf1, stronger effect = lower value 0.988 | locus YJL134W, strain LCB3, stronger effect = lower value 0.993 | locus YJL154C, strain vps35, stronger effect = lower value 0.995 | locus YJL166W, strain qcr8, stronger effect = lower value 0.989 | locus YJL168C, strain set2, stronger effect = lower value 1 | locus YJL187C, strain SWE1 (second series), stronger effect = lower value 0.925
0.968 (inactive) and 0.298 (active): locus YHR030C, strain SLT2, stronger effect = lower value
